Rows were chosen to be rich in hits. Some 1.5% of all compounds tested hit in one or more screens of this group.
ugtP null kill: compounds lethal to S. aureus RN4220 ugtP deletion mutant | growth inhibition, % (test concentration not listed) | 330,000 tested, 0.54% active | OD600 growth, 16 h; in the data active means growth inhibition above about 68%;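 further: plate controls were untreated wells for no effect and antibiotic for full effect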
RN4220 kill: S. aureus RN4220 growth inhibition. OD600, 16 h. inhibition, % (no concentration beside the values). 330,000 tested, 0.33% active; in the data active means inhibition above about 85%;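 further: plate controls were untreated cells for no effect and reference antibiotic for full effect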
CCHF vOTU inh: blocks the CCHF virus ovarian tumor domain protease; CCHFV vOTU protease, Pep-AMC fluorescence; inhibition, % at 11.5 µM; 370,000 tested, 0.55% active; AID 651958; in the data active means inhibition above about 30%; further: 0% = vehicle wells with enzyme and 100% = no enzyme wells
VHR inh abs: DUSP3 (human) phosphatase inhibition; P51452; recombinant VHR phosphatase, pNPP absorbance; inhibition, % at 13.3 µM; 290,000 tested, 0.52% active; AID 1654; in the data active means inhibition above about 50%
Target sequence (P51452 whole entry, looked up): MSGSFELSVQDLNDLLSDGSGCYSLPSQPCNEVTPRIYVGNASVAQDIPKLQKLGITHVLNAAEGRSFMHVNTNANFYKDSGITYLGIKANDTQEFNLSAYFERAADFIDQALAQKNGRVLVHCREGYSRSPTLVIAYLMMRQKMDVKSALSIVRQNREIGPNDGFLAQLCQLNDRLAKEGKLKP
SSB-PriA inh: blocks PriA binding to SSB C-terminal tail | inhibition, % at 33 µM | AlphaScreen SSBct-PriA binding, biotinylated peptide | 430,000 tested, 0.6% active | AID 1272365; in the data active means inhibition mostly above about 37%, no sharp cut-off; inactive means mostly below about 20%;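 further: plate controls were negative control peptide for no effect and reference peptide for full effect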
An asterisk follows results filed as active; . = not tested or not shown.

SMILES | ugtP null kill | RN4220 kill | CCHF vOTU inh | VHR inh abs | SSB-PriA inh
O=C(O)CCC(=O)NCCn1c(-c2ccccc2)csc1=Nc1ccccc1 | 5.5 | 3.9 | -5.6 | 25.0 | -5.4
O=C(c1ccc(C(F)(F)F)cc1)N(CCc1cccs1)C1CC1 | . | . | . | . | -14.0
COc1ccccc1Nc1c2c(nc3ccccc13)CCCC2 | . | . | . | . | 20.5
Oc1ccccc1Nc1nc(NCc2ccccc2)c2ccccc2n1 | 27.8 | 27.4 | 16.9 | 12.9 | 49.7*
O=C(NCCn1nc(-c2cccnc2)ccc1=O)c1ccc(Cl)cc1 | . | . | . | . | -7.0
O=S(=O)(/N=C/c1c(O)ccc2ccccc12)c1ccccc1 | . | . | -16.6 | 53.9* | .
CCCN1CCCc2cc(CCNC(=O)C(=O)Nc3c(C)cccc3C)ccc21 | . | . | . | . | 35.0
O=S(=O)(Cc1ccc(F)cc1)NCC1(c2ccsc2)CCCC1 | . | . | . | . | 9.0
CC(OC(=O)c1ccc(NC(=O)CC#N)cc1)C(=O)NC(=O)NC1CCCCC1 (centres undefined) | -3.8 | 2.7 | 3.0 | 22.9 | 2.5
COC(=O)C1=C(C)NC(C)=C(C(=O)OC)C1c1ccc(NC(C)=O)cc1 | -1.2 | -0.6 | -11.2 | 3.5 | 2.8
O=C(CSc1n[nH]c(-c2ccccn2)n1)Nc1ccccc1 | -8.2 | -1.8 | -3.0 | 9.6 | 82.2*
O=C(Nc1ccccc1)Nc1nc(C(=O)NCCc2c[nH]c3ccccc23)cs1 | . | . | . | . | 41.0*
C=CCn1c(SC(F)F)nc2scc(-c3ccco3)c2c1=O | 95.2* | 7.0 | 21.4 | 31.1 | -1.6
COc1ccccc1CN1CCCCC1c1cccnc1 (centres undefined) | 2.0 | 2.6 | -12.8 | 13.4 | -14.2
CCOC(=O)c1c(C)[nH]c(C2=NNC(=Nc3ccccc3)SC2)c1C | -9.3 | 6.9 | -3.1 | 0.4 | 32.5
Cc1ccc2nc(NC(=O)CCNS(=O)(=O)c3cccs3)sc2c1 | -4.0 | 4.3 | -0.4 | 14.3 | -14.2
O=C(CSc1nnc(-c2ccccc2)c(-c2ccccc2)n1)Nc1ncc(Cl)cc1Cl | 4.0 | 4.8 | -1.5 | -7.5 | 1.1
O=[N+]([O-])c1ccc(S(=O)(=O)n2nc3ccccc3n2)cc1 | . | . | . | . | 3.0
Cc1[nH]c(=O)c(C(=O)Nc2nc3c(s2)CCCC3)c(O)c1C | . | . | . | . | -9.0
Cc1c(C(=O)NCCSc2nncn2C)cnn1-c1ccccc1 | . | . | . | . | -13.0
O=C(c1ccco1)[C@@H]1[C@@H]2C(=O)N(c3ccccc3)C(=O)[C@@H]2C2c3ccccc3C=CN21 (some centres undefined) | -1.9 | 5.1 | 96.4* | 5.0 | 22.6
CCCN1CCCc2ccccc21 | 7.6 | 5.6 | 2.9 | 5.7 | 39.2*
COC(=O)CSc1ccc2nnc(-c3ccccn3)n2n1 | . | . | . | . | 77.1*
O=C(CSc1cccc2cccnc12)N1CCc2ccccc2C1 | . | . | . | . | 91.3*
O=[N+]([O-])c1cc2c(cc1C=Nn1c(-c3ccccn3)n[nH]c1=S)OCO2 | 10.9 | -4.1 | . | . | 98.8*
SMILES | ugtP null kill | RN4220 kill | CCHF vOTU inh | VHR inh abs | SSB-PriA inh
CC(C)CC(=O)NC(=S)Nc1ccc(S(=O)(=O)N2CCCC2)cc1 | 86.9* | 4.3 | 1.6 | 6.4 | -25.7
CCCN1CCCc2cc(CCNC(=O)COc3cccc(C)c3)ccc21 | . | . | . | . | 89.6*
CCc1nnc(C2CCN(S(=O)(=O)c3ccc(F)cc3)CC2)s1 | . | . | . | . | -5.0
COc1cc(OC)c([C@H]2C=C(C)[C@H]3C[C@@H]2C3(C)C)c(OC)c1 | 94.1* | -6.6 | -10.0 | . | -16.1
Cc1ccc(-c2nc(N)sc2-c2ccccc2)cc1C | 95.7* | -12.2 | 16.0 | -1.2 | -2.4
COc1ccc(-c2ccc(=O)n(CCCNC(=O)c3ccco3)n2)cc1 | . | . | . | . | -4.0
CCCn1c(C(CO)Nc2nc(C)cs2)nc2ccccc21 (centres undefined) | 6.2 | 3.8 | -4.5 | 59.3* | -6.4
Cc1c(CNS(=O)(=O)c2ccccc2F)sc2nc(-c3ccc(F)cc3)cn12 | . | . | . | . | 36.0*
OC(COC1CCCCC1)CN1CCCCC1 (centres undefined) | -2.5 | -0.5 | -17.2 | 56.3* | 2.7
COCC(=O)Nc1cc(C)cn(Cc2cccc(C(F)(F)F)c2)c1=O | -3.3 | 0.3 | 6.4 | -3.2 | -6.2
Oc1c(I)cc(Cl)c2cccnc12 | 99.8* | 98.9* | 8.0 | -10.7 | 8.7
Fc1ccc2nc(NCc3ccccn3)sc2c1 | . | . | . | . | -8.0
CCCCOc1ccc(C(=O)NCCNc2ccc(-n3cccc3)nn2)cc1 | . | . | . | . | -14.0
COc1ccc(Br)cc1CNC(=O)Cn1nc(C)n2cccc2c1=O | -1.5 | 0.2 | 7.3 | 56.3* | -13.2
Fc1ccc(-c2nc3c(Cl)cc(C(F)(F)F)cn3c2Cc2cccc(F)c2)cc1 | . | . | -3.2 | . | .
Cc1nc(N)nc(N)c1/C=C/C(C)(C)c1ccc(Cl)cc1 | 99.7* | 99.0* | -0.9 | -11.2 | -7.1
O=C(c1cc([N+](=O)[O-])ccc1Cl)N1CCN(c2ncnc3c2nnn3Cc2ccccc2)CC1 | . | . | . | . | -1.0
COc1ccc(Cl)cc1C(=O)N1CCc2cnc(N3CCOCC3)nc2C1 | . | . | . | . | 1.0
COCC(=O)N1CCCc2ccc(NC(=O)Cc3ccsc3)cc21 | . | . | . | . | 35.0*
COc1cc(OC)cc(N(C(=O)CNC(=O)c2ccco2)C(C(=O)NCC2CCCO2)c2ccccc2)c1 (centres undefined) | 9.6 | 5.8 | 9.4 | 58.5* | -9.3
C/C(=N\NC(=O)c1ccccc1OCCOc1ccccc1)c1ccccc1F | . | . | -6.5 | . | .
CC(C)OC(=O)CCC(=O)Nc1nc2ccccc2s1 | -3.1 | 4.5 | -2.6 | 51.9* | 3.6
Cc1ncoc1C(=O)NC1CC(C)(C)Cc2c1cnn2-c1ccc(F)cc1 (centres undefined) | 4.2 | 2.6 | -2.1 | 53.4* | -20.3
Cc1ccc(S(=O)(=O)/N=C2/C=C(C3C(=O)CC(C)(C)CC3=O)C(=O)c3ccccc32)cc1 | . | . | 108.0* | -9.9 | .
Cc1ccccc1NCc1ccc(O)c2ncccc12 | -10.1 | 1.5 | 3.1 | 22.5 | 97.4*
SMILES | ugtP null kill | RN4220 kill | CCHF vOTU inh | VHR inh abs | SSB-PriA inh
O=C(CCNC(=O)c1ccc(Br)cc1)NCc1ccco1 | 2.4 | 3.0 | 19.9 | . | -7.7
CCn1c(=O)c(C(=O)NNC(=O)c2cccc(Cl)c2)c(O)c2ccccc21 | 100.1* | 100.0* | -11.8 | 40.9 | -1.2
CCCN1CCCc2cc(CCNS(=O)(=O)c3ccc(F)c(Cl)c3)ccc21 | . | . | . | . | 47.0*
Cc1cc(C(=O)CSc2nnnn2-c2ccccc2)c(C)n1Cc1ccco1 | . | . | . | . | -4.0
CN(CC#CCNC(=O)c1cccc(C#N)c1)Cc1ccccc1 | . | . | . | . | -8.0
c1ccc(-c2csc(-c3ccncc3)n2)cc1 | -3.5 | 6.2 | 4.8 | 52.5* | -1.3
CC(C(=O)N1CCc2ccccc21)N1CCN(c2cccc(C(F)(F)F)c2)CC1 (centres undefined) | 89.6* | -4.1 | -6.0 | -11.5 | -1.2
Cc1ccc(C)c(NC(=O)Cc2cc(=O)[nH]c(SCc3ccccc3F)n2)c1 | . | . | . | . | -1.0
Cc1csc(NC(=O)C2CC(=O)N(c3ccc4c(c3)OCCO4)C2)n1 (centres undefined) | -1.0 | 1.8 | -2.1 | . | 1.5
COc1ccc(CN(C)C(=O)c2ccc(NS(=O)(=O)c3ccc(F)cc3)cc2)c(OC)c1 | 90.1* | -0.5 | 19.8 | 9.7 | -5.3
CCC(C)(C)c1ccc(OCCCC(=O)N2CCN(Cc3ccccc3)CC2)c(C(C)(C)CC)c1 | . | . | . | . | -15.0
CCCN1CCCc2cc(CCNC(=O)CC)ccc21 | . | . | . | . | 51.7
N#Cc1nc(COc2ccc(-c3ccccc3)cc2)oc1N1CCCC1 | . | . | . | . | 53.8*

From PubChem
